According to PubChem BioAssay:
Values without a mark were called inactive. For some assays here: Entries with a potency or affinity are not part of this list. The source made the active and inactive calls. Unless noted, how the calls were made is not given here.

Experiments:
[1] = antimalarial activity against Dd2 strain (AID 2302;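 active means growth inhibition above 50% at the single 2 µM test dose, taken to imply half-maximal potency below 2 µM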;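 further: 0% = DMSO untreated growth and 100% = chloroquine plus artemisinin killed control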); details: P. falciparum Dd2 in RBCs, LDH growth readout, 72 h; at 2 µM; stronger effect = higher value
[2] = human hepatoma cell viability loss – ATP luminescence, cytotoxicity control for P. falciparum antimalarial project, primary screen (AID 2303;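 active means inhibition above 50%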;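 further: 0% = DMSO wells and 100% = digitonin-killed cells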); details: HepG2 viability, 24-48 h, at 10 µM, stronger effect = higher value
[3] = molecular target: L-lactate dehydrogenase (Plasmodium falciparum (isolate CDC / Honduras)) (UniProt Q27743); experiment: PfLDH activity inhibition – cell lysate, 3D7 strain, counter-screen for P. falciparum growth inhibition project (AID 2304);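 further: 0% = vehicle and 100% = reference inhibitor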; details: P. falciparum 3D7 crude extract, LDH APAD/NBT absorbance; at 2 µM; stronger effect = higher value
L-lactate dehydrogenase (Plasmodium falciparum (isolate CDC / Honduras)), sequence (Q27743 whole entry, looked up): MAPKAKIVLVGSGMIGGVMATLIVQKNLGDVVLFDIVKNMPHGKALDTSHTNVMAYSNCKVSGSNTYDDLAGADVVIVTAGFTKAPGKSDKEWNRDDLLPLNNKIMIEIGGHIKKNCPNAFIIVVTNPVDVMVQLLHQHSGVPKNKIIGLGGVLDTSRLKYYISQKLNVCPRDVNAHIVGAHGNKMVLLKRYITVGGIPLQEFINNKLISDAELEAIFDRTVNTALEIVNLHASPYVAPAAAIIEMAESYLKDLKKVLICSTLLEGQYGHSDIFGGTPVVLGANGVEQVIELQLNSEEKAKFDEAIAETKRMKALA

[4] = inhibition of 3D7 malaria parasite growth – strain 3D7 (AID 2306);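 further: 0% = DMSO wells and 100% = chloroquine plus artemisinin control wells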; details: P. falciparum 3D7 erythrocytic growth, LDH absorbance, 72 h; at 2 µM; stronger effect = higher value
[5] = molecular target: Calcium-dependent protein kinase 1 (Plasmodium falciparum (isolate 3D7)) (UniProt P62344); experiment: PfCDPK1 kinase inhibitors, biochemical, TCAMS library (AID 1159585; cut-off not given, nearly all actives have IC50 up to about 0.98 µM;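 further: inhibitors leave more ATP so luminescence rises with inhibition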); details: recombinant PfCDPK1, Kinase-Glo ATP depletion luminescence
Calcium-dependent protein kinase 1 (Plasmodium falciparum (isolate 3D7)), sequence (P62344 whole entry, looked up): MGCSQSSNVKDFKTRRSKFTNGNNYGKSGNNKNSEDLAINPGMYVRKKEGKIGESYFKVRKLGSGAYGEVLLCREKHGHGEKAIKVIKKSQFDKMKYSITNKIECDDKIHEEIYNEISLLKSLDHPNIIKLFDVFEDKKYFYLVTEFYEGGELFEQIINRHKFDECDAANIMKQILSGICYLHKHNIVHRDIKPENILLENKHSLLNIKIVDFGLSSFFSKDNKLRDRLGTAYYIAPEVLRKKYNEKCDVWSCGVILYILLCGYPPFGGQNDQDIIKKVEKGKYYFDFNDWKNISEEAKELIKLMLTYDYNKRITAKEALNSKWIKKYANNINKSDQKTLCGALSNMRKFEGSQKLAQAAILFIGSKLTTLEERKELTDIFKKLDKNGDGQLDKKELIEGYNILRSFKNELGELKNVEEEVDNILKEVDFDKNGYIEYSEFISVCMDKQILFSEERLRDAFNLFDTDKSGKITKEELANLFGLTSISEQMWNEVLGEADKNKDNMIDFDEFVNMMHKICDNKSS

[6] = molecular target: Plasmodium falciparum protein kinase 6 (PK6, PF3D7_1337100) (UniProt Q8IDW1); experiment: PfPK6 kinase inhibitors, biochemical, TCAMS library (AID 1159586); details: recombinant PfPK6, Kinase-Glo ATP depletion luminescence
Plasmodium falciparum protein kinase 6 (PK6, PF3D7_1337100), sequence (Q8IDW1 1-305): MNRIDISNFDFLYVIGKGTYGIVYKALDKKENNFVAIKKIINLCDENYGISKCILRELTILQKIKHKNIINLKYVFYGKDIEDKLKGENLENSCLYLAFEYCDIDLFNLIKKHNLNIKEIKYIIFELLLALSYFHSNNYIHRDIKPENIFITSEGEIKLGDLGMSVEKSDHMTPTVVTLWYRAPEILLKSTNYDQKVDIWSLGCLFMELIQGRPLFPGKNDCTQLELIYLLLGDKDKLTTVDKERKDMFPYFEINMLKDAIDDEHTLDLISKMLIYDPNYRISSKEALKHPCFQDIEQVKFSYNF

[7] = molecular target: Protein kinase 7 (PK7), Plasmodium falciparum 3D7 (PF3D7_0213400) (UniProt Q7YTF7); experiment: inhibition of Plasmodium PK7 catalytic activity – biochemical, TCAMS antimalarial set, Kinase-Glo luminescence (AID 1159587); details: recombinant PfPK7, Kinase-Glo ATP depletion luminescence
Protein kinase 7 (PK7), Plasmodium falciparum 3D7 (PF3D7_0213400), sequence (Q7YTF7 1-343): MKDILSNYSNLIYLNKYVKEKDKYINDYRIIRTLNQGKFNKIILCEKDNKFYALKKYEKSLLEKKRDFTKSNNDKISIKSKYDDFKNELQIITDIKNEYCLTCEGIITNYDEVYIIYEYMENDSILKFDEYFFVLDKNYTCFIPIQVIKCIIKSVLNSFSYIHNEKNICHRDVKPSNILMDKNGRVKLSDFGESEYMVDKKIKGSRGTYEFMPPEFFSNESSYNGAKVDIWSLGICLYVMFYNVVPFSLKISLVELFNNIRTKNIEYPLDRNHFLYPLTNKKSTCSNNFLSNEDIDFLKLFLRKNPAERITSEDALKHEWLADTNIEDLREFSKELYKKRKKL

[8] = molecular target: Calcium-dependent protein kinase 4 (Plasmodium falciparum (isolate 3D7)) (UniProt Q8IBS5); experiment: PfCDPK4 kinase inhibitors, biochemical, TCAMS library (AID 1159588; cut-off not given, nearly all actives have IC50 up to about 0.91 µM); details: recombinant PfCDPK4, Kinase-Glo ATP depletion luminescence
Calcium-dependent protein kinase 4 (Plasmodium falciparum (isolate 3D7)), sequence (Q8IBS5 whole entry, looked up): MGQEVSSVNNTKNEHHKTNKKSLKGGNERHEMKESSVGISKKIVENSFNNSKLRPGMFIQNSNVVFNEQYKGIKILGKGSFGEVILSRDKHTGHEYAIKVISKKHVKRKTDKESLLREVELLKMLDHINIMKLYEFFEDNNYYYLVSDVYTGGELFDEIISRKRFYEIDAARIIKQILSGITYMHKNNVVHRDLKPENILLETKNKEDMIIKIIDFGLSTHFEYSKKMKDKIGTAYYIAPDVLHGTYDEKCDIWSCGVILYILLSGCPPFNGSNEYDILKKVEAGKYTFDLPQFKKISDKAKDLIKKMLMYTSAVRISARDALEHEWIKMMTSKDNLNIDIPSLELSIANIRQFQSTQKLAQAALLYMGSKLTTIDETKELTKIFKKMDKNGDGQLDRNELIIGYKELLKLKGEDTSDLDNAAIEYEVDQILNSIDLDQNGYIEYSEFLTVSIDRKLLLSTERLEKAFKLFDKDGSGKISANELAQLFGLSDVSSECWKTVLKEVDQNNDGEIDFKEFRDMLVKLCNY

Row | SMILES | growth inhibition [1] | inhibition [2] | inhibition [3] [%] | growth inhibition [4] | outcome [5] | outcome [6] | outcome [7] | outcome [8]
1 | COc1ccc2nccc([C@@H](O)CN3CCC(NCc4cc5cccc6c5n(c4=O)CCC6)CC3)c2c1 | 97% (active) | 33% | 1 | 98% (active) | inactive | inactive | inactive | inactive
2 | COc1c(C2CCN(CCCCNC(=O)C=Cc3cc4cc(Cl)ccc4o3)CC2)ccc2c1CCCC2 | 19% | 33% | 2 | 87% (active) | inactive | inactive | inactive | inactive
3 | CC(CNC1CCN(CCn2c(=O)ccc3ccc(F)cc32)CC1)c1ccccc1 (stereo not given) | 4% | -12% | -1 | 85% (active) | inactive | inactive | inactive | inactive
4 | CNc1ccc(CNCc2cccc(-c3ccc(-c4nc5ccccc5[nH]4)cc3)c2)cc1 | 80% (active) | 18% | -5 | 102% (active) | inactive | inactive | inactive | inactive
5 | N#Cc1ccc2c(c1)CCN(CCCn1c(-c3ccc4ccccc4c3)nc3ccncc31)CC2 | 97% (active) | 38% | 4 | 102% (active) | inactive | inactive | inactive | inactive
6 | COc1ccc(CNc2ccnc(-n3cnc4cc(C)c(C)cc43)n2)cc1Cl | 100% (active) | 6% | -8 | 100% (active) | inactive | inactive | inactive | inactive
7 | CC(C)c1ccc(N2CCN(CCCCNC(=O)c3ccc(NC(=O)c4cc(Cl)cc(Cl)c4)cc3)CC2)cc1 | 86% (active) | 12% | 8 | 101% (active) | inactive | inactive | inactive | inactive
8 | Nc1nc(Nc2cccc(O)c2)nc2ccccc12 | 79% (active) | 25% | 4 | 96% (active) | inactive | inactive | inactive | inactive
9 | Cc1cc(-c2ccc3c(c2)CCN(CCCOc2ccc4c(c2)CCN4C(=O)/C=C/c2ccccc2Cl)CC3)no1 | 50% (active) | 52% (active) | 1 | 88% (active) | inactive | inactive | inactive | inactive
10 | CCn1c(Sc2ccc(C#N)c([N+](=O)[O-])c2)nnc1-c1ccc(Cl)cc1 | 93% (active) | 0% | 6 | 97% (active) | inactive | inactive | inactive | inactive
11 | CN1CCC(C(=O)N(Cc2ccc(-c3ccc(CNCCc4ccc(S(C)(=O)=O)cc4)cn3)cc2)Cc2cccc(F)c2)CC1 | 90% (active) | 10% | -4 | 98% (active) | inactive | inactive | inactive | inactive
12 | COc1cc(-c2ccccc2)ccc1C(=O)Nc1ccc2c(c1)N(C)CCC2 | 75% (active) | 15% | -4 | 85% (active) | inactive | inactive | inactive | inactive
13 | CC(C)c1ncc(-c2ccncc2)c(C2CCC(CNC(=O)c3cccnc3)CC2)n1 (stereo not given) | 88% (active) | -14% | 1 | 89% (active) | inactive | inactive | inactive | inactive
14 | Cc1cccc(-n2c(Nc3ccc(C)c(Cl)c3)nc3ccc(S(=O)(=O)NC(C)C(C)C)cc32)c1 (stereo not given) | 97% (active) | -9% | 4 | 97% (active) | inactive | inactive | inactive | inactive
15 | CCC(=O)c1cc(C(=O)NCCc2cccc(OC)c2)ccc1OC | 12% | -7% | -2 | 83% (active) | inactive | inactive | inactive | inactive
16 | CCOc1ccc(-c2nonc2NC(=O)c2ccccc2OC)cc1OCC | 99% (active) | 24% | -3 | 100% (active) | inactive | inactive | inactive | inactive
17 | Cc1cc(N2CCN(C)CC2)nc2ccc(NC(=O)c3cccc(N(C)C)c3)cc12 | 23% | 9% | 4 | 85% (active) | inactive | inactive | inactive | inactive
18 | COc1ccc2ncc(F)c(CCN3C[C@H](CNCc4ccccc4)[C@H](O)C3)c2n1 | 22% | 19% | 8 | 89% (active) | inactive | inactive | inactive | inactive
19 | Nc1c(Cl)cc(C(O)CNCCCCCOCCc2ccccc2)cc1C(F)(F)F (stereo not given) | 96% (active) | 3% | 5 | 99% (active) | inactive | inactive | inactive | inactive
20 | O=C(Nc1ccc(CCNC2=NCCN2)cc1)Nc1ccc(CCNC2=NCCN2)cc1 | 66% (active) | 6% | 4 | 90% (active) | inactive | inactive | inactive | inactive

Row | SMILES | growth inhibition [1] | inhibition [2] | inhibition [3] [%] | growth inhibition [4] | outcome [5] | outcome [6] | outcome [7] | outcome [8]
21 | Oc1ccc(CCNc2nc(NCc3ccccc3-c3ccc(C(F)(F)F)cc3)nc(N3CCNCC3)n2)cc1 | 53% (active) | 17% | 8 | 97% (active) | inactive | inactive | inactive | inactive
22 | CCCCCCc1cc(OC)c(OC)cc1C(C)Nc1ccnc2cc(Cl)ccc12 (stereo not given) | 79% (active) | 6% | -4 | 95% (active) | inactive | inactive | inactive | inactive
23 | Cc1cc(-c2ccc(NC(=O)Nc3ccc4nccc(N5CCN(C)CC5)c4c3)cc2C)cc(C)n1 | 76% (active) | -2% | 4 | 100% (active) | inactive | inactive | inactive | inactive
24 | Cc1cccc(OC(C)C(=O)Nc2cc(C(F)(F)F)ccc2N2CCOCC2)c1 (stereo not given) | 98% (active) | 2% | -3 | 100% (active) | inactive | inactive | inactive | inactive
25 | Cc1nc(N)nc(N)c1OCCCOc1cccc(Cl)c1Cl | 95% (active) | 59% (active) | -2 | 93% (active) | inactive | inactive | inactive | inactive
26 | COc1ccc(CN2CCC(CNCCc3ccccc3Oc3ccccc3)CC2)cc1 | 56% (active) | 99% (active) | 0 | 85% (active) | inactive | inactive | inactive | inactive
27 | COc1ccc2nccc([C@@H](O)CN3CCC(NCc4cc5ccccc5[nH]4)CC3)c2n1 | 55% (active) | 17% | 3 | 101% (active) | inactive | inactive | inactive | inactive
28 | CN(C)CCN(C)Cc1ccc(-c2ccc(NC(=O)c3cccc(C#N)c3)cc2)cc1 | 49% | 20% | 2 | 89% (active) | inactive | inactive | inactive | inactive
29 | CCCCc1cc(NCC)nc(Nc2ccc(OC)cc2)n1 | 32% | 30% | -4 | 85% (active) | inactive | inactive | inactive | inactive
30 | CCCCCCc1cnc2nc(N)nc(N)c2c1C | 20% | 67% (active) | -8 | 93% (active) | inactive | inactive | inactive | inactive
31 | CCN1CCC(N(CCCCCCCCc2ccc(C(F)(F)F)cc2)C(=O)Cn2c(CCc3cccc(F)c3F)cc(=O)c3ccccc32)CC1 | 65% (active) | 89% (active) | 2 | 88% (active) | inactive | inactive | inactive | inactive
32 | OC(CNCc1ccccc1OCc1ccccc1)c1cc(C(F)(F)F)cc(C(F)(F)F)c1 (stereo not given) | 99% (active) | 3% | 3 | 100% (active) | inactive | inactive | inactive | inactive
33 | CN1CCN(CC(=O)Nc2ccc(-c3cccc(-c4nc5ccc(C(F)(F)F)cc5[nH]4)c3)cc2)CC1 | 93% (active) | 45% | -5 | 101% (active) | inactive | inactive | inactive | inactive
34 | Cc1ccc(Nc2nccc(Nc3ccc4c(C)[nH]nc4c3)n2)cc1F | 1% | 6% | 4 | 95% (active) | inactive | inactive | inactive | inactive
35 | CC(C)OC(=O)c1cccnc1SCC(=O)Nc1ccc(C(F)(F)F)cc1Cl | 88% (active) | 3% | -3 | 97% (active) | inactive | inactive | inactive | inactive
36 | CN(C)c1ccc(OCCCCCCOc2ccccc2)cc1 | 68% (active) | -7% | -5 | 85% (active) | inactive | inactive | inactive | inactive
37 | O=C(Nc1cccc(CN2CCCN(Cc3cccnc3)CC2)c1)c1ccc(Cl)c(Cl)c1 | 19% | 16% | -2 | 84% (active) | inactive | inactive | inactive | inactive
38 | CN1CCC(C(=O)Nc2cccc(-c3ccc(-c4nc5ccc(F)cc5[nH]4)cc3)c2)CC1 | 51% (active) | 12% | 3 | 100% (active) | inactive | inactive | inactive | inactive
39 | Cc1cc(C(=O)N(Cc2ccc(-c3ccc(CNCCc4ccc(S(C)(=O)=O)cc4)cn3)cc2)C(C)CN(C)C)ccc1[N+](=O)[O-] (stereo not given) | 46% | 17% | -1 | 99% (active) | inactive | inactive | inactive | inactive
40 | CC(C)C[C@H](NC(=O)c1cccc(F)c1)C(=O)N[C@H](/C=N/NC(=O)c1ccccc1)CCc1ccccc1 | 71% (active) | 0% | 2 | 93% (active) | inactive | inactive | inactive | inactive
